Results taken from PMC11006913.

Key:
Assay in all cases: PBM; 200 nM protein, PBS
Settings in all cases: dsDNA, one strand shown
HOXD13 [1] = biological target: HOXD13 (Homo sapiens, UniProt P35453 263-343, T313R)
HOXD13 [2] = biological target: HOXD13 (Homo sapiens, UniProt P35453 263-343)
HOXD13 [3] = biological target: HOXD13 (Homo sapiens, UniProt P35453 263-343, T313A)
HOXB6 [4] = biological target: HOXB6 (Homo sapiens, UniProt P17509 132-218, K202E)
ALX3 [5] = biological target: ALX3 (Homo sapiens, UniProt O95076 139-225, N203S)
MSX2 [6] = biological target: MSX2 (Homo sapiens, UniProt P35548 130-214, R199I)
MSX2 [7] = biological target: MSX2 (Homo sapiens, UniProt P35548 130-214)
MSX2 [8] = biological target: MSX2 (Homo sapiens, UniProt P35548 130-214, F161Y)
VAX1 [9] = biological target: VAX1 (Homo sapiens, UniProt Q5SQQ9 86-172)
VAX1 [10] = biological target: VAX1 (Homo sapiens, UniProt Q5SQQ9 86-172, T142I)
VAX1 [11] = biological target: VAX1 (Homo sapiens, UniProt Q5SQQ9 86-172, K157R)
ALX3 [12] = biological target: ALX3 (Homo sapiens, UniProt O95076 139-225, N203Q)
HOXA4 [13] = biological target: HOXA4 (Homo sapiens, UniProt Q00056 201-287, W262R)
HOXA4 [14] = biological target: HOXA4 (Homo sapiens, UniProt Q00056 201-287, R217L)
HOXA4 [15] = biological target: HOXA4 (Homo sapiens, UniProt Q00056 201-287)
HOXA4 [16] = biological target: HOXA4 (Homo sapiens, UniProt Q00056 201-287, W262F)
ALX3 [17] = biological target: ALX3 (Homo sapiens, UniProt O95076 139-225)
ALX3 [18] = biological target: ALX3 (Homo sapiens, UniProt O95076 139-225, L168Q)
ALX3 [19] = biological target: ALX3 (Homo sapiens, UniProt O95076 139-225, L168V)
HOXB6 [20] = biological target: HOXB6 (Homo sapiens, UniProt P17509 132-218)
Chain of HOXB6 (Homo sapiens, UniProt P17509 132-218) (P17509 132-218): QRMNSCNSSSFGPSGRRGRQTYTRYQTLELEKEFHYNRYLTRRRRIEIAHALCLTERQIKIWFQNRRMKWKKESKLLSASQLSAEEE

Chain of MSX2 (Homo sapiens, UniProt P35548 130-214, R199I) (P35548 130-214 R199I): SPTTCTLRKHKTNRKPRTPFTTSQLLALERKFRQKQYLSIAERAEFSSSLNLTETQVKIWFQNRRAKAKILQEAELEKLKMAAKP
Chain of HOXA4 (Homo sapiens, UniProt Q00056 201-287) (Q00056 201-287): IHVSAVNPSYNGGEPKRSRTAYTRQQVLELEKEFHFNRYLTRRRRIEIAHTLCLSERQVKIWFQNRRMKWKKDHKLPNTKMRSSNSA
Chain of VAX1 (Homo sapiens, UniProt Q5SQQ9 86-172) (Q5SQQ9 86-172): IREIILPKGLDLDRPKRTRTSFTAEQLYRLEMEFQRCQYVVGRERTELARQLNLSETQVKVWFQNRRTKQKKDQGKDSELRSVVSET
Chain of MSX2 (Homo sapiens, UniProt P35548 130-214) (P35548 130-214): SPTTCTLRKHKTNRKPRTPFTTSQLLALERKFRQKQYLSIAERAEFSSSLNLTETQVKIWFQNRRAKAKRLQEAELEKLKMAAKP
Chain of HOXA4 (Homo sapiens, UniProt Q00056 201-287, W262F) (Q00056 201-287 W262F): as the sequence (Q00056 201-287) above, with W62F counted along it
Chain of VAX1 (Homo sapiens, UniProt Q5SQQ9 86-172, K157R) (Q5SQQ9 86-172 K157R): as the sequence (Q5SQQ9 86-172) above, with K72R counted along it
Chain of ALX3 (Homo sapiens, UniProt O95076 139-225, N203S) (O95076 139-225 N203S): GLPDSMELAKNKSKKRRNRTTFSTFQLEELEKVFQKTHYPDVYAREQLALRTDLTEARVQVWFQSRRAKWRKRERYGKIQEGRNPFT
Chain of HOXA4 (Homo sapiens, UniProt Q00056 201-287, W262R) (Q00056 201-287 W262R): as the sequence (Q00056 201-287) above, with W62R counted along it
Chain of HOXD13 (Homo sapiens, UniProt P35453 263-343, T313R) (P35453 263-343 T313R): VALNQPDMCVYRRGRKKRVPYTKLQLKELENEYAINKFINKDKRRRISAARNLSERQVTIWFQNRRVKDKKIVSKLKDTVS
Chain of HOXD13 (Homo sapiens, UniProt P35453 263-343, T313A) (P35453 263-343 T313A): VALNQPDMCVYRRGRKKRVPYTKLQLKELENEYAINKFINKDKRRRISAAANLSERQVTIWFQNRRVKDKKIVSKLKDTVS
Chain of HOXA4 (Homo sapiens, UniProt Q00056 201-287, R217L) (Q00056 201-287 R217L): as the sequence (Q00056 201-287) above, with R17L counted along it
Chain of VAX1 (Homo sapiens, UniProt Q5SQQ9 86-172, T142I) (Q5SQQ9 86-172 T142I): as the sequence (Q5SQQ9 86-172) above, with T57I counted along it
Chain of ALX3 (Homo sapiens, UniProt O95076 139-225, N203Q) (O95076 139-225 N203Q): as the sequence (O95076 139-225 N203S) above, with S65Q counted along it
Chain of HOXB6 (Homo sapiens, UniProt P17509 132-218, K202E) (P17509 132-218 K202E): as the sequence (P17509 132-218) above, with K71E counted along it
Chain of MSX2 (Homo sapiens, UniProt P35548 130-214, F161Y) (P35548 130-214 F161Y): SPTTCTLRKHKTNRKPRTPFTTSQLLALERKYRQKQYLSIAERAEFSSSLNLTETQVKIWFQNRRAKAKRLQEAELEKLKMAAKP
Chain of HOXD13 (Homo sapiens, UniProt P35453 263-343) (P35453 263-343): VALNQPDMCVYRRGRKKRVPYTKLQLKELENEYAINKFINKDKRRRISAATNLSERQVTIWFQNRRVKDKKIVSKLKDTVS
Chain of ALX3 (Homo sapiens, UniProt O95076 139-225) (O95076 139-225): as the sequence (O95076 139-225 N203S) above, with S65N counted along it
Chain of ALX3 (Homo sapiens, UniProt O95076 139-225, L168Q) (O95076 139-225 L168Q): as the sequence (O95076 139-225 N203S) above, with L30Q, S65N counted along it
Chain of ALX3 (Homo sapiens, UniProt O95076 139-225, L168V) (O95076 139-225 L168V): as the sequence (O95076 139-225 N203S) above, with L30V, S65N counted along it

Sequence: GCAGGCCC
- binding signal (HOXD13 [1]): 9.4 upbm affinity estimate (log intensity, higher = more binding, comparable within an allelic series)
- binding signal (HOXD13 [2]): 9.64 upbm affinity estimate (log intensity, higher = more binding, comparable within an allelic series)
- binding signal (HOXD13 [3]): 9.61 upbm affinity estimate (log intensity, higher = more binding, comparable within an allelic series)

Sequence: ATAAATTG
- binding signal (HOXB6 [4]): 10 upbm affinity estimate (log intensity, higher = more binding, comparable within an allelic series)
- binding signal (ALX3 [5]): 8.68 upbm affinity estimate (log intensity, higher = more binding, comparable within an allelic series)

Sequence: CCGCAGCC
- binding signal (MSX2 [6]): 9.47 upbm affinity estimate (log intensity, higher = more binding, comparable within an allelic series)
- binding signal (HOXD13 [1]): 9.38 upbm affinity estimate (log intensity, higher = more binding, comparable within an allelic series)
- binding signal (HOXD13 [2]): 9.33 upbm affinity estimate (log intensity, higher = more binding, comparable within an allelic series)
- binding signal (MSX2 [7]): 9.43 upbm affinity estimate (log intensity, higher = more binding, comparable within an allelic series)
- binding signal (HOXD13 [3]): 9.43 upbm affinity estimate (log intensity, higher = more binding, comparable within an allelic series)
- binding signal (MSX2 [8]): 9.45 upbm affinity estimate (log intensity, higher = more binding, comparable within an allelic series)

Sequence: CGCGCCCC
- binding signal (VAX1 [9]): 7.05 upbm affinity estimate (log intensity, higher = more binding, comparable within an allelic series)
- binding signal (VAX1 [10]): 6.95 upbm affinity estimate (log intensity, higher = more binding, comparable within an allelic series)
- binding signal (VAX1 [11]): 7.04 upbm affinity estimate (log intensity, higher = more binding, comparable within an allelic series)

Sequence: CTGCCGGC
- binding signal (HOXD13 [1]): 9.44 upbm affinity estimate (log intensity, higher = more binding, comparable within an allelic series)
- binding signal (HOXD13 [2]): 9.54 upbm affinity estimate (log intensity, higher = more binding, comparable within an allelic series)
- binding signal (HOXD13 [3]): 9.67 upbm affinity estimate (log intensity, higher = more binding, comparable within an allelic series)

Sequence: CCGGACGC
- binding signal (VAX1 [9]): 7.11 upbm affinity estimate (log intensity, higher = more binding, comparable within an allelic series)
- binding signal (VAX1 [10]): 7.2 upbm affinity estimate (log intensity, higher = more binding, comparable within an allelic series)
- binding signal (VAX1 [11]): 7.16 upbm affinity estimate (log intensity, higher = more binding, comparable within an allelic series)

Sequence: ATTAACAA
- binding signal (ALX3 [12]): 8.57 upbm affinity estimate (log intensity, higher = more binding, comparable within an allelic series)

Sequence: GGGGGCCA
- binding signal (HOXA4 [13]): 9.65 upbm affinity estimate (log intensity, higher = more binding, comparable within an allelic series)
- binding signal (HOXA4 [14]): 9.62 upbm affinity estimate (log intensity, higher = more binding, comparable within an allelic series)
- binding signal (HOXA4 [15]): 9.83 upbm affinity estimate (log intensity, higher = more binding, comparable within an allelic series)
- binding signal (HOXA4 [16]): 9.79 upbm affinity estimate (log intensity, higher = more binding, comparable within an allelic series)

Sequence: CGGGCCGC
- binding signal (HOXD13 [1]): 9.48 upbm affinity estimate (log intensity, higher = more binding, comparable within an allelic series)
- binding signal (HOXD13 [2]): 9.34 upbm affinity estimate (log intensity, higher = more binding, comparable within an allelic series)
- binding signal (HOXD13 [3]): 9.63 upbm affinity estimate (log intensity, higher = more binding, comparable within an allelic series)

Sequence: AGGCGCCC
- binding signal (ALX3 [12]): 7.72 upbm affinity estimate (log intensity, higher = more binding, comparable within an allelic series)
- binding signal (ALX3 [17]): 7.55 upbm affinity estimate (log intensity, higher = more binding, comparable within an allelic series)
- binding signal (ALX3 [18]): 7.7 upbm affinity estimate (log intensity, higher = more binding, comparable within an allelic series)
- binding signal (ALX3 [19]): 7.59 upbm affinity estimate (log intensity, higher = more binding, comparable within an allelic series)
- binding signal (ALX3 [5]): 7.72 upbm affinity estimate (log intensity, higher = more binding, comparable within an allelic series)

Sequence: CTCGGGCC
- binding signal (HOXB6 [4]): 8.97 upbm affinity estimate (log intensity, higher = more binding, comparable within an allelic series)
- binding signal (HOXB6 [20]): 8.82 upbm affinity estimate (log intensity, higher = more binding, comparable within an allelic series)

Sequence: CTGCGGAC
- binding signal (HOXB6 [4]): 8.87 upbm affinity estimate (log intensity, higher = more binding, comparable within an allelic series)
- binding signal (HOXB6 [20]): 8.8 upbm affinity estimate (log intensity, higher = more binding, comparable within an allelic series)

Sequence: ACGCCGGG
- binding signal (HOXA4 [13]): 9.71 upbm affinity estimate (log intensity, higher = more binding, comparable within an allelic series)
- binding signal (HOXA4 [14]): 9.86 upbm affinity estimate (log intensity, higher = more binding, comparable within an allelic series)
- binding signal (HOXA4 [15]): 9.92 upbm affinity estimate (log intensity, higher = more binding, comparable within an allelic series)
- binding signal (HOXA4 [16]): 9.88 upbm affinity estimate (log intensity, higher = more binding, comparable within an allelic series)

Sequence: CCCAGCCG
- binding signal (HOXA4 [13]): 9.73 upbm affinity estimate (log intensity, higher = more binding, comparable within an allelic series)
- binding signal (HOXA4 [14]): 9.56 upbm affinity estimate (log intensity, higher = more binding, comparable within an allelic series)
- binding signal (HOXA4 [15]): 9.64 upbm affinity estimate (log intensity, higher = more binding, comparable within an allelic series)
- binding signal (HOXA4 [16]): 9.72 upbm affinity estimate (log intensity, higher = more binding, comparable within an allelic series)

Sequence: CCACCCGC
- binding signal (MSX2 [6]): 9.63 upbm affinity estimate (log intensity, higher = more binding, comparable within an allelic series)
- binding signal (MSX2 [7]): 9.57 upbm affinity estimate (log intensity, higher = more binding, comparable within an allelic series)
- binding signal (MSX2 [8]): 9.69 upbm affinity estimate (log intensity, higher = more binding, comparable within an allelic series)

Sequence: CGCTGCGC
- binding signal (ALX3 [12]): 7.75 upbm affinity estimate (log intensity, higher = more binding, comparable within an allelic series)
- binding signal (ALX3 [17]): 7.66 upbm affinity estimate (log intensity, higher = more binding, comparable within an allelic series)
- binding signal (VAX1 [9]): 7.4 upbm affinity estimate (log intensity, higher = more binding, comparable within an allelic series)
- binding signal (ALX3 [18]): 7.68 upbm affinity estimate (log intensity, higher = more binding, comparable within an allelic series)
- binding signal (ALX3 [19]): 7.68 upbm affinity estimate (log intensity, higher = more binding, comparable within an allelic series)
- binding signal (VAX1 [10]): 7.38 upbm affinity estimate (log intensity, higher = more binding, comparable within an allelic series)
- binding signal (ALX3 [5]): 7.74 upbm affinity estimate (log intensity, higher = more binding, comparable within an allelic series)
- binding signal (VAX1 [11]): 7.41 upbm affinity estimate (log intensity, higher = more binding, comparable within an allelic series)

Sequence: CAGGCCCG
- binding signal (MSX2 [6]): 9.39 upbm affinity estimate (log intensity, higher = more binding, comparable within an allelic series)
- binding signal (MSX2 [7]): 9.3 upbm affinity estimate (log intensity, higher = more binding, comparable within an allelic series)
- binding signal (MSX2 [8]): 9.36 upbm affinity estimate (log intensity, higher = more binding, comparable within an allelic series)
